Results published in PubChem BioAssay (NCI).
About 79,000 compounds went through this panel and 15% of them were active in at least one assay; those are over-represented in the sample as a whole. Active and inactive are the calls of the source. Rule as the data show it: active = growth inhibition above about 70%; inactive = the rest.

Assays:
[1] = NCI Yeast Anticancer Drug Screen. Data for the rad52 strain (AID 147);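 also: 0% = growth of vehicle-treated control cultures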; conditions: S. cerevisiae rad52 mutant growth inhibition, hits give high values
Procedure, shortened: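 Yeast strain carrying a DNA damage repair alteration was exposed to test compounds. Growth inhibition was measured relative to vehicle-treated controls.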

[2] = NCI Yeast Anticancer Drug Screen. Data for the wt1 strain (AID 149);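 also: 0% = growth of vehicle-treated wt1 cultures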; conditions: S. cerevisiae wt1 strain (SPY 50644) growth inhibition, hits give high values
Procedure, shortened: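 Compounds are added to wt1 yeast cultures. Growth is then measured. Inhibition is expressed relative to vehicle-treated controls.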

[3] = NCI Yeast Anticancer Drug Screen. Data for the rad50EPP+ strain (AID 151);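 also: 0% = growth of vehicle-treated control cultures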; conditions: S. cerevisiae rad50 mutant strain, hits give high values
Procedure, shortened: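 Yeast strain carrying rad50 alteration (rad50EPP+) exposed to compounds; growth inhibition measured relative to vehicle-treated controls.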

[4] = NCI Yeast Anticancer Drug Screen. Data for the mgt1 strain (AID 153); conditions: S. cerevisiae mgt1 mutant growth inhibition, hits give high values
Procedure, shortened: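 Yeast mgt1 strain (DNA repair/cell-cycle alteration panel) exposed to compounds; growth inhibition measured relative to vehicle-treated controls.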

[5] = NCI Yeast Anticancer Drug Screen. Data for the rad50 strain (AID 155);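 also: 0% = growth of vehicle-only cultures of the same strain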; conditions: S. cerevisiae rad50 strain growth inhibition, hits give high values
Procedure, shortened: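 Inhibition values express reduced yeast growth in compound-treated cultures relative to vehicle-treated controls.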

[6] = NCI Yeast Anticancer Drug Screen. Data for the mec2-1 strain (AID 157); conditions: S. cerevisiae mec2-1 strain, hits give high values
Procedure, shortened: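 mec2-1 yeast strain, carrying an alteration in DNA damage repair or cell cycle control, was exposed to compounds; growth inhibition was measured relative to vehicle-treated controls.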

[7] = NCI Yeast Anticancer Drug Screen. Data for the rad14 strain (AID 159);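 also: 0% = growth of vehicle-treated control cultures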; conditions: S. cerevisiae rad14 strain growth inhibition, hits give high values
Procedure, shortened: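 A mutant yeast strain defective in DNA damage repair is treated with compound; inhibition of its growth is scored against untreated, vehicle-exposed cultures.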

[8] = NCI Yeast Anticancer Drug Screen. Data for the sgs1 mgt1 strain (AID 161);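 also: 0% = growth of cultures given vehicle only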; conditions: S. cerevisiae sgs1 mgt1 strain, hits give high values
Procedure, shortened: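 This yeast growth screen uses a strain with defined DNA-repair lesions; compound-treated growth is compared with vehicle-treated growth.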

[9] = NCI Yeast Anticancer Drug Screen. Data for the CLN2oe strain (AID 163);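 also: 0% = growth of vehicle-only control cultures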; conditions: S. cerevisiae CLN2oe strain, hits give high values
Procedure, shortened: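 Yeast cells carrying a defined cell-cycle control alteration were exposed to test compounds. Growth inhibition was scored against vehicle-treated control cultures.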

[10] = NCI Yeast Anticancer Drug Screen. Data for the cln2 rad14 strain (AID 165);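 also: 0% = growth equal to vehicle treated cultures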; conditions: S. cerevisiae cln2 rad14 strain, hits give high values
Procedure, shortened: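 Yeast carrying cln2 and rad14 alterations (cell cycle control and DNA damage repair) were exposed to compounds. Growth inhibition was measured against vehicle-treated controls.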

[11] = NCI Yeast Anticancer Drug Screen. Data for the bub3 strain (AID 167); conditions: S. cerevisiae bub3 mutant strain, hits give high values
Procedure, shortened: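 Steps: expose the mutant yeast strain to compound; grow alongside vehicle-treated cultures; measure growth; express inhibition against the vehicle cultures.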

[12] = NCI Yeast Anticancer Drug Screen. Data for the wt2 strain (AID 169);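 also: 0% = growth of vehicle-treated yeast cultures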; conditions: S. cerevisiae wt2 strain growth inhibition, hits give high values
Procedure, shortened: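 Yeast cells were exposed to test compounds, and growth inhibition was measured relative to vehicle-treated controls.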

[13] = NCI Yeast Anticancer Drug Screen. Data for the mlh1 strain (AID 171);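 also: 0% = growth of vehicle-treated control cultures of the same strain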; conditions: S. cerevisiae mlh1 strain growth inhibition, hits give high values
Procedure, shortened: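 Yeast carrying a defined genetic alteration in DNA damage repair or cell cycle control were exposed to test compounds. Growth inhibition was measured relative to vehicle-treated controls.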

[14] = NCI Yeast Anticancer Drug Screen. Data for the sgs1 strain (AID 173);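 also: 0% = growth of vehicle-only control cultures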; conditions: S. cerevisiae sgs1 mutant, hits give high values
Procedure, shortened: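 Yeast mutant strains carrying defined defects in DNA damage repair or cell cycle control were exposed to test compounds. Growth inhibition was scored against vehicle-treated controls.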

[15] = NCI Yeast Anticancer Drug Screen. Data for the mlh1 rad18 strain (AID 175); conditions: S. cerevisiae mlh1 rad18 strain growth inhibition, hits give high values
Procedure, shortened: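 Growth inhibition of the yeast strain was measured after compound exposure and expressed relative to vehicle-treated controls. The strain carries defined defects in DNA damage repair.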

[16] = NCI Yeast Anticancer Drug Screen. Data for the rad18 strain (AID 177); conditions: S. cerevisiae rad18 mutant growth inhibition, hits give high values
Procedure, shortened: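 Yeast carrying a defined DNA damage repair alteration were exposed to compounds. Growth inhibition was expressed relative to vehicle-treated controls.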

[17] = at 5.0 µM (retest, dose inferred, filed as 0.5)
[18] = at 50.0 µM (retest, dose inferred, filed as 5.0)

Measured: growth inhibition

O=C(NCCCCCCCN1CCCCCCC1)C(C1CCCCC1)C1CCCCC1
inactive: [1]; at 1.2 µM 40% | [1]; at 3.7 µM 52% | [2]; at 1.2 µM 18% | [2]; at 3.7 µM 26% | [2]; at 11.0 µM 61% | [3]; at 1.2 µM 0% | [3]; at 3.7 µM -1% | [3]; at 11.0 µM 4% | [3]; at 33.0 µM 16% | [3]; at 100.0 µM 41% | [4]; at 1.2 µM 64% | [5]; at 1.2 µM 41% | [5]; at 3.7 µM 45% | [5]; [17] 35% | [6]; at 1.2 µM 43% | [6]; at 3.7 µM 39% | [6]; [17] 29% | [8]; [17] 36% | [9]; at 1.2 µM 53% | [9]; at 3.7 µM 65% | [10]; [17] 62% | [11]; at 1.2 µM 65% | [11]; at 3.7 µM 66% | [11]; [17] 27% | [12]; at 1.2 µM 37% | [12]; at 3.7 µM 56% | [13]; at 1.2 µM 44% | [13]; at 3.7 µM 48% | [14]; at 1.2 µM 59% | [14]; at 3.7 µM 67% | [15]; [17] 17% | [16]; at 1.2 µM 51% | [16]; at 3.7 µM 64%
active: [1]; at 11.0 µM 89% | [1]; at 33.0 µM 98% | [1]; at 100.0 µM 99% | [2]; at 33.0 µM 97% | [2]; at 100.0 µM 98% | [4]; at 3.7 µM 83% | [4]; at 11.0 µM 97% | [4]; at 33.0 µM 98% | [4]; at 100.0 µM 99% | [5]; at 11.0 µM 81% | [5]; at 33.0 µM 98% | [5]; [18] 99% | [5]; at 50.0 µM 99.3% | [5]; at 100.0 µM 98% | [6]; at 11.0 µM 85% | [6]; at 33.0 µM 98% | [6]; [18] 97% | [6]; at 50.0 µM 94.2% | [6]; at 100.0 µM 99% | [7]; at 1.2 µM 72% | [7]; at 3.7 µM 75% | [7]; at 11.0 µM 97% | [7]; at 33.0 µM 99% | [7]; at 100.0 µM 99% | [8]; [18] 98% | [8]; at 50.0 µM 99% | [9]; at 11.0 µM 92% | [9]; at 33.0 µM 97% | [9]; at 100.0 µM 98% | [10]; [18] 98% | [10]; at 50.0 µM 96.5% | [11]; at 11.0 µM 95% | [11]; at 33.0 µM 97% | [11]; [18] 99% | [11]; at 50.0 µM 99% | [11]; at 100.0 µM 98% | [12]; at 11.0 µM 95% | [12]; at 33.0 µM 98% | [12]; at 100.0 µM 99% | [13]; at 11.0 µM 95% | [13]; at 33.0 µM 98% | [13]; at 100.0 µM 99% | [14]; at 11.0 µM 95% | [14]; at 33.0 µM 98% | [14]; at 100.0 µM 99% | [15]; [18] 98% | [15]; at 50.0 µM 99.2% | [16]; at 11.0 µM 92% | [16]; at 33.0 µM 97% | [16]; at 100.0 µM 98%

CC1=NN(c2cccc(Cl)c2)C(=O)C1
inactive: [1]; at 1.2 µM -33% | [1]; at 3.7 µM -33% | [1]; at 11.0 µM -22% | [1]; at 33.0 µM -16% | [1]; at 100.0 µM 14% | [2]; at 1.2 µM -13% | [2]; at 3.7 µM -36% | [2]; at 11.0 µM -22% | [2]; at 33.0 µM -2% | [2]; at 100.0 µM 28% | [3]; at 1.2 µM -65% | [3]; at 3.7 µM -50% | [3]; at 11.0 µM -38% | [3]; at 33.0 µM -27% | [3]; at 100.0 µM -26% | [4]; at 1.2 µM -21% | [4]; at 3.7 µM -44% | [4]; at 11.0 µM -40% | [4]; at 33.0 µM 8% | [4]; at 100.0 µM 63% | [5]; at 1.2 µM -47% | [5]; at 3.7 µM -54% | [5]; at 11.0 µM -61% | [5]; at 33.0 µM -44% | [5]; at 50.0 µM 43.4% | [5]; at 100.0 µM 28% | [6]; at 1.2 µM -35% | [6]; at 3.7 µM -27% | [6]; at 11.0 µM -5% | [6]; at 33.0 µM 8% | [6]; at 50.0 µM 56.1% | [6]; at 100.0 µM 32% | [7]; at 1.2 µM -4% | [7]; at 3.7 µM -21% | [7]; at 11.0 µM -22% | [7]; at 33.0 µM 3% | [7]; at 100.0 µM 36% | [8]; [17] -12% | [8]; [18] 56% | [8]; at 50.0 µM 55.9% | [9]; at 1.2 µM -26% | [9]; at 3.7 µM -4% | [9]; at 11.0 µM -1% | [9]; at 33.0 µM -15% | [9]; at 100.0 µM 20% | [10]; [17] 39% | [10]; [18] 62% | [10]; at 50.0 µM 27.2% | [11]; at 1.2 µM -42% | [11]; at 3.7 µM -33% | [11]; [17] 27% | [11]; at 11.0 µM -32% | [11]; at 33.0 µM -36% | [11]; [18] 33% | [11]; at 50.0 µM 57.1% | [11]; at 100.0 µM 29%
active: [5]; [17] 81% | [5]; [18] 99% | [6]; [17] 74% | [6]; [18] 100%
